# Data reported in article PMC8384837, “Expanding the binding specificity for RNA recognition by a PUF domain”.
# Changes are numbered by the printed parent chain.
# How the values were obtained:
# Assay in all cases: yeast three-hybrid, YBZ-1, SC-Leu-His + 0.5 mM 3-AT, 4 days
# Details in all cases: tags: N-Gal4 AD-HA kept; label: inside an RPR1-promoter hybrid RNA with tandem MS2 sites; ssRNA
# [1] = target: T1, PUM1 PUF domain R6-TFD (Homo sapiens, UniProt Q14671 828-1176, N1043T;Y1044F;Q1047D)
# T1 sequence: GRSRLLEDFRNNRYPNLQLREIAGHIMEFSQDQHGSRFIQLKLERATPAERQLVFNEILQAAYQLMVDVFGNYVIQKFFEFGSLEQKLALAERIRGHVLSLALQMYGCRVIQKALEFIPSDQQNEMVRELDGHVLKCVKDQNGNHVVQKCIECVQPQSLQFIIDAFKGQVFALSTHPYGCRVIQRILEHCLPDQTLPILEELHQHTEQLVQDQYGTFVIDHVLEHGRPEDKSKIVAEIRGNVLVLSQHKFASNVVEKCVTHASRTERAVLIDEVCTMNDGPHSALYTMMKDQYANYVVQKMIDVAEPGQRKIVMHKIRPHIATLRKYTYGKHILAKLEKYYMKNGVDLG
# In short: (§1)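 The interaction score is the log change in variant frequency from input to selection. Scores were computed in log2 with a pseudocount of 1 for absent variants, using Illumina sequencing of PCR-amplified repeat regions. The input came from four days on SC-Leu and the selection from four days on SC-Leu-His + 0.5 mM 3-AT. The cells were strain YBZ-1 (LexA–MS2 coat fusion, HIS3 reporter) co-expressing Pumilio-1 PUF domain libraries and matching RNA elements from a centromeric plasmid.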
# [2] = target: PUM1 PUF domain R2-LWR (Homo sapiens, UniProt Q14671 828-1176, N899L;Y900W;Q903R)
# In short: as §1
# [3] = target: T2, PUM1 PUF domain R6-AFR (Homo sapiens, UniProt Q14671 828-1176, N1043A;Y1044F;Q1047R)
# T2 sequence: T1 sequence with T216A, D220R
# In short: as §1
# [4] = target: PUM1 PUF domain R1-QGR (Homo sapiens, UniProt Q14671 828-1176, S863Q;R864G;Q867R)
# In short: as §1
# [5] = target: PUM1 PUF domain R1-GRN (Homo sapiens, UniProt Q14671 828-1176, S863G;Q867N)
# In short: as §1
# [6] = target: PUM1 PUF domain R2-KIG (Homo sapiens, UniProt Q14671 828-1176, N899K;Y900I;Q903G)
# In short: as §1
# [7] = target: PUM1 PUF domain R5-NGC (Homo sapiens, UniProt Q14671 828-1176, C1007N;R1008G;Q1011C)
# In short: as §1
# [8] = target: PUM1 PUF domain R5-FRV (Homo sapiens, UniProt Q14671 828-1176, C1007F;Q1011V)
# In short: as §1
# [9] = target: PUM1 PUF domain R5-RNS (Homo sapiens, UniProt Q14671 828-1176, C1007R;R1008N;Q1011S)
# In short: as §1
# [10] = target: PUM1 PUF domain R5-NAI (Homo sapiens, UniProt Q14671 828-1176, C1007N;R1008A;Q1011I)
# In short: as §1
# [11] = target: PUM1 PUF domain R4-DHV (Homo sapiens, UniProt Q14671 828-1176, N971D;Q975V)
# In short: as §1
# [12] = target: PUM1 PUF domain R1-KMC (Homo sapiens, UniProt Q14671 828-1176, S863K;R864M;Q867C)
# In short: as §1
# [13] = target: PUM1 PUF domain R5-RKQ (Homo sapiens, UniProt Q14671 828-1176, C1007R;R1008K)
# In short: as §1
# [14] = target: PUM1 PUF domain R5-TRY (Homo sapiens, UniProt Q14671 828-1176, C1007T;Q1011Y)
# In short: as §1
# [15] = target: PUM1 PUF domain R3-PFY (Homo sapiens, UniProt Q14671 828-1176, C935P;R936F;Q939Y)
# In short: as §1
# [16] = target: PUM1 PUF domain R4-TRG (Homo sapiens, UniProt Q14671 828-1176, N971T;H972R;Q975G)
# In short: as §1
# [17] = target: T3, PUM1 PUF domain R6-GYK (Homo sapiens, UniProt Q14671 828-1176, N1043G;Q1047K)
# T3 sequence: T1 sequence with T216G, F217Y, D220K
# In short: as §1
# [18] = target: T4, PUM1 PUF domain R6-NFL (Homo sapiens, UniProt Q14671 828-1176, Y1044F;Q1047L)
# T4 sequence: T1 sequence with T216N, D220L
# In short: as §1
# [19] = target: PUM1 PUF domain R1-KTY (Homo sapiens, UniProt Q14671 828-1176, S863K;R864T;Q867Y)
# In short: as §1
# [20] = target: PUM1 PUF domain R7-KWN (Homo sapiens, UniProt Q14671 828-1176, S1079K;N1080W;E1083N)
# In short: as §1
sequence,measurement,setting,value
GGCUAGAACUAGUGGAUCCCCCGGCGCCCGGCGGCUCGAGCCCGGGUAAGUGGAAAUAGUCUGCAUGCCGCCGGGCGCCAUGCCUGCAGGUCGACUCUAGAAAACAUG,binding signal,[1],4.99 log2 enrichment (interaction score)
GGCUAGAACUAGUGGAUCCCCCGGCGCCCGGCGGCUCGAGCCCGGGUAAGUGUAAAAAGUCUGCAUGCCGCCGGGCGCCAUGCCUGCAGGUCGACUCUAGAAAACAUG,binding signal,[2],3.68 log2 enrichment (interaction score)
GGCUAGAACUAGUGGAUCCCCCGGCGCCCGGCGGCUCGAGCCCGGGUAAGUGCAAAUAGUCUGCAUGCCGCCGGGCGCCAUGCCUGCAGGUCGACUCUAGAAAACAUG,binding signal,[3],4.86 log2 enrichment (interaction score)
GGCUAGAACUAGUGGAUCCCCCGGCGCCCGGCGGCUCGAGCCCGGGUAAGUGUAAAUCGUCUGCAUGCCGCCGGGCGCCAUGCCUGCAGGUCGACUCUAGAAAACAUG,binding signal,[4],2.69 log2 enrichment (interaction score)
same,binding signal,[5],3.33 log2 enrichment (interaction score)
GGCUAGAACUAGUGGAUCCCCCGGCGCCCGGCGGCUCGAGCCCGGGUAAGUGUAAAGAGUCUGCAUGCCGCCGGGCGCCAUGCCUGCAGGUCGACUCUAGAAAACAUG,binding signal,[6],3.17 log2 enrichment (interaction score)
same,binding signal,[2],1.92 log2 enrichment (interaction score)
GGCUAGAACUAGUGGAUCCCCCGGCGCCCGGCGGCUCGAGCCCGGGUAAGUGUGAAUAGUCUGCAUGCCGCCGGGCGCCAUGCCUGCAGGUCGACUCUAGAAAACAUG,binding signal,[7],3.12 log2 enrichment (interaction score)
GGCUAGAACUAGUGGAUCCCCCGGCGCCCGGCGGCUCGAGCCCGGGUAAGUGUUAAUAGUCUGCAUGCCGCCGGGCGCCAUGCCUGCAGGUCGACUCUAGAAAACAUG,binding signal,[8],2.68 log2 enrichment (interaction score)
same,binding signal,[9],4.14 log2 enrichment (interaction score)
same,binding signal,[10],3.43 log2 enrichment (interaction score)
GGCUAGAACUAGUGGAUCCCCCGGCGCCCGGCGGCUCGAGCCCGGGUAAGUGUACAUAGUCUGCAUGCCGCCGGGCGCCAUGCCUGCAGGUCGACUCUAGAAAACAUG,binding signal,[11],5.75 log2 enrichment (interaction score)
GGCUAGAACUAGUGGAUCCCCCGGCGCCCGGCGGCUCGAGCCCGGGUAAGUGUAAAUGGUCUGCAUGCCGCCGGGCGCCAUGCCUGCAGGUCGACUCUAGAAAACAUG,binding signal,[12],3.4 log2 enrichment (interaction score)
same,binding signal,[5],1.19 log2 enrichment (interaction score)
GGCUAGAACUAGUGGAUCCCCCGGCGCCCGGCGGCUCGAGCCCGGGUAAGUGUCAAUAGUCUGCAUGCCGCCGGGCGCCAUGCCUGCAGGUCGACUCUAGAAAACAUG,binding signal,[13],3.43 log2 enrichment (interaction score)
same,binding signal,[8],1.98 log2 enrichment (interaction score)
same,binding signal,[9],3.43 log2 enrichment (interaction score)
GGCUAGAACUAGUGGAUCCCCCGGCGCCCGGCGGCUCGAGCCCGGGUAAGUGUAAAUAGUCUGCAUGCCGCCGGGCGCCAUGCCUGCAGGUCGACUCUAGAAAACAUG,binding signal,[14],4.49 log2 enrichment (interaction score)
same,binding signal,[15],4.24 log2 enrichment (interaction score)
same,binding signal,[3],4.43 log2 enrichment (interaction score)
same,binding signal,[16],5.35 log2 enrichment (interaction score)
same,binding signal,[17],2.87 log2 enrichment (interaction score)
same,binding signal,[18],5.25 log2 enrichment (interaction score)
GGCUAGAACUAGUGGAUCCCCCGGCGCCCGGCGGCUCGAGCCCGGGUAAGUGUAUAUAGUCUGCAUGCCGCCGGGCGCCAUGCCUGCAGGUCGACUCUAGAAAACAUG,binding signal,[11],6.27 log2 enrichment (interaction score)
GGCUAGAACUAGUGGAUCCCCCGGCGCCCGGCGGCUCGAGCCCGGGUAAGUGUAAAUUGUCUGCAUGCCGCCGGGCGCCAUGCCUGCAGGUCGACUCUAGAAAACAUG,binding signal,[19],3.93 log2 enrichment (interaction score)
GGCUAGAACUAGUGGAUCCCCCGGCGCCCGGCGGCUCGAGCCCGGGUAAGUCUAAAUAGUCUGCAUGCCGCCGGGCGCCAUGCCUGCAGGUCGACUCUAGAAAACAUG,binding signal,[20],5.98 log2 enrichment (interaction score)
